Data on 8 compounds can be found in PubChem BioAssay (NCI).

The panel holds about 83,000 compounds, 20% with a hit somewhere; the sample as a whole holds those more often.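 Results are percent growth after 48 hours of single-concentration exposure. 100 means growth as in untreated cells, lower positive values show inhibition; negative values down to -100 show cell death.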 A number with no mark means an inactive call. Active and inactive are the calls of the source. Rule for the calls: active = growth percent below 10; inactive = the rest.

Test systems include NCI-H23 lung; NCI-H226 lung; NCI-H322M lung; HOP-62 NSCLC; NCI-H460 lung; HOP-92 NSCLC; NCI-H522 lung; A549/ATCC NSCLC; 786-0 renal; DU-145 prostate; K-562 leukemia; MALME-3M melanoma; MDA-MB-231 breast; RXF 393 renal; SF-268 CNS; SF-295 CNS; SF-539 CNS; UACC-257 melanoma; M14 melanoma; COLO 205 colon.
Common to all, as to experiment: NCI-60 one-dose screen, 48 h (100 = growth as untreated, 0 = no growth, -100 = all killed)
Details in all cases: 10 µM unless noted

Turning to `Cc1cc(N2CCCCC2)cc(C)c1-c1csc(NC(=O)c2ccncc2)n1`, the growth is 45.1% in the assay with NCI-H23 lung; 60.6% with NCI-H226 lung; 78.2% in the assay with NCI-H322M lung; 62.5% in the assay with HOP-62 NSCLC; 66.9% in the assay with NCI-H460 lung; 53.8% with HOP-92 NSCLC. Moreover, the growth was 44.1% with NCI-H522 lung; 49.1% in the assay with A549/ATCC NSCLC; 77.5% in the assay on 786-0 renal; 77% with DU-145 prostate; 22.1% in the assay with K-562 leukemia; 59.7% with MALME-3M melanoma. For the same compound, the growth in the assay on MDA-MB-231 breast was 54.5%; in the assay on RXF 393 renal, 77.6%; in the assay on SF-268 CNS, 60%; in the assay with SF-295 CNS, 22.5%; in the assay with SF-539 CNS, 81.1%; in the assay on UACC-257 melanoma, 33.2%. Also, the growth in the assay with M14 melanoma is 57.8%.
Take `CC(=O)Oc1ccc(N2C(=O)C(Cl)=C(Nc3cccc(C(F)(F)F)c3)C2=O)cc1`: the growth was 100% with NCI-H23 lung; 92.1% in the assay with NCI-H226 lung; 98.6% in the assay on NCI-H322M lung; 96.9% with HOP-62 NSCLC; 102% in the assay on NCI-H460 lung; 99.7% with HOP-92 NSCLC. In addition, the growth was 86% in the assay with NCI-H522 lung; 93.9% in the assay with A549/ATCC NSCLC; 95.7% in the assay with 786-0 renal; 101% in the assay on DU-145 prostate; 90.4% with K-562 leukemia; 102% with MALME-3M melanoma. For the same compound, the growth with MDA-MB-231 breast is 95.3%; in the assay on RXF 393 renal it was 87%; in the assay with SF-268 CNS, 94.3%; in the assay with SF-295 CNS, 102%; in the assay on SF-539 CNS, 96.5%; with UACC-257 melanoma, 97.1%.
For the compound `Cc1ccc(CNc2ccc3nc(CCC4CCCCC4)[nH]c3c2)cc1`, the growth was 30.6% in the assay with NCI-H23 lung; 43.2% in the assay with NCI-H226 lung; 92.3% in the assay on NCI-H322M lung; 73% in the assay on HOP-62 NSCLC; 58.4% in the assay on NCI-H460 lung; 0.719% (active) in the assay on HOP-92 NSCLC. Also, the growth in the assay on NCI-H522 lung was 9.99% (active); with A549/ATCC NSCLC, 63.3%; in the assay on 786-0 renal it was 52.2%; with COLO 205 colon it was -30% (active); in the assay with DU-145 prostate, 71.8%; in the assay with K-562 leukemia it was 5.06% (active). Also, the growth with MALME-3M melanoma was 22.4%; in the assay with MDA-MB-231 breast, 53.1%; in the assay on RXF 393 renal, 36.2%; with SF-268 CNS it was 71.2%; in the assay with SF-295 CNS, 61.1%; in the assay on SF-539 CNS, 64.6%. The growth in the assay with UACC-257 melanoma was 66.8%; in the assay on M14 melanoma it was 37.4%.
As for `Cc1nc2sc(C(=O)Nc3cccc(Br)c3)c(N)c2cc1C(O)c1ccccc1` (stereo not drawn), the growth was 25.1% in the assay with NCI-H23 lung; 61.7% in the assay with NCI-H226 lung; 61% with NCI-H322M lung; 47.5% in the assay on HOP-62 NSCLC; 4.9% (active) in the assay with NCI-H460 lung; 76.3% with HOP-92 NSCLC. Besides, the growth was 9.66% (active) in the assay on NCI-H522 lung; 20.4% with A549/ATCC NSCLC; 36.2% in the assay on 786-0 renal; 23.8% in the assay on DU-145 prostate; 7.97% (active) in the assay with K-562 leukemia; 55% in the assay on MALME-3M melanoma. Also, the growth with MDA-MB-231 breast is 24.2%; in the assay on RXF 393 renal, 28.2%; with SF-268 CNS it was 42.4%; with SF-295 CNS it was 40.2%; in the assay on SF-539 CNS, 6.22% (active); in the assay with UACC-257 melanoma, 38.8%. In the assay with M14 melanoma, the growth is 16.7%.
Consider `CCn1c(SCC(=O)N/N=C(\C)c2ccc(Cl)cc2)nc2c1c(=O)n(C)c(=O)n2C`, for which the growth was 102% in the assay with NCI-H23 lung; 99.7% with NCI-H226 lung; 96.9% in the assay with NCI-H322M lung; 91.8% with HOP-62 NSCLC; 101% in the assay on NCI-H460 lung; 103% in the assay with HOP-92 NSCLC. The growth was 97.7% in the assay with NCI-H522 lung; 104% in the assay on A549/ATCC NSCLC; 101% in the assay on 786-0 renal; 108% with DU-145 prostate; 98% with K-562 leukemia; 100% with MALME-3M melanoma. For the same compound, the growth was 104% in the assay with MDA-MB-231 breast; 106% in the assay with RXF 393 renal; 98% with SF-268 CNS; 101% in the assay on SF-295 CNS; 96.3% with SF-539 CNS; 103% with UACC-257 melanoma. The growth in the assay on M14 melanoma is 97.4%.
As for `CC(=O)N1N=C(c2ccc(Nc3nc(Nc4ccccc4)nc(Nc4ccccc4)n3)cc2)CC1c1ccccc1` (stereo not drawn), the growth is 94% in the assay on NCI-H23 lung; 86% in the assay on NCI-H226 lung; 84.9% in the assay on NCI-H322M lung; 77.6% in the assay with HOP-62 NSCLC; 86.7% in the assay with NCI-H460 lung; 61.5% in the assay on HOP-92 NSCLC. Further, the growth in the assay with NCI-H522 lung was 89.3%; in the assay with A549/ATCC NSCLC it was 79.3%; in the assay on 786-0 renal it was 86.8%; in the assay with DU-145 prostate, 97.6%; in the assay on K-562 leukemia, 68.9%; with MALME-3M melanoma, 78.7%. In addition, the growth with MDA-MB-231 breast is 71.7%; in the assay on RXF 393 renal it was 137%; with SF-268 CNS, 89.2%; in the assay with SF-295 CNS it was 85.6%; in the assay with SF-539 CNS it was 88.8%; with UACC-257 melanoma it was 113%. Moreover, the growth with M14 melanoma is 84.6%.
Regarding `Fc1ccc(CNc2c3ccccc3nc3ccccc23)c(F)c1`, the growth is 42.8% with NCI-H23 lung; 54.8% with NCI-H226 lung; 49.2% in the assay with NCI-H322M lung; 57.2% with HOP-62 NSCLC; 20% in the assay with NCI-H460 lung; -2.61% (active) in the assay on HOP-92 NSCLC. The growth was 42.3% in the assay with NCI-H522 lung; 40.1% in the assay with A549/ATCC NSCLC; 47.6% with 786-0 renal; 26.8% in the assay on COLO 205 colon; 50.9% in the assay with DU-145 prostate; 22.5% with K-562 leukemia. Moreover, the growth is 69.5% in the assay with MALME-3M melanoma; 44.4% in the assay on MDA-MB-231 breast; 34.5% in the assay with RXF 393 renal; 68.6% with SF-268 CNS; 40.4% in the assay on SF-295 CNS; 32.4% in the assay with SF-539 CNS. Further, the results for the growth in the assay on UACC-257 melanoma and in the assay with M14 melanoma were 68.9% and 55.3%, respectively.
`O=S(=O)(NCCNc1nccc(-c2c(-c3ccc(F)c(O)c3)nc3sccn23)n1)c1ccc(O)cc1`: the growth was 54.6% in the assay on NCI-H23 lung; 37.4% with NCI-H226 lung; 70.8% with NCI-H322M lung; 78.7% in the assay with HOP-62 NSCLC; 40% in the assay on NCI-H460 lung; 47.7% in the assay on HOP-92 NSCLC. In addition, the growth is 25.4% with NCI-H522 lung; 35.3% in the assay on A549/ATCC NSCLC; 49.6% with 786-0 renal; 43.8% with DU-145 prostate; 28.9% with K-562 leukemia; 31% with MALME-3M melanoma. Besides, the growth is 45.6% in the assay on MDA-MB-231 breast; 25.8% in the assay with RXF 393 renal; 37% with SF-268 CNS; 60.2% in the assay with SF-295 CNS; 81.2% in the assay with SF-539 CNS; 58.9% in the assay on UACC-257 melanoma. Besides, in the assay on M14 melanoma, the growth was 27.2%.
